The results in this text go back to PubChem BioAssay (Tox21).

Molecules are shown by their SMILES. Values without a mark were called inactive. The source made the active and inactive calls. The call rests on the fitted dose curve; in most records, active means well fitted curve in the direction sought with a large enough effect in the repeat runs; inconclusive means weak or mixed curves; inactive means flat fitted curve, though single readings scatter.
On the % scale 0 is the no-effect control and ±100 the full control effect.

The nature of the assay: qHTS assay to test for compound auto fluorescence at 535 nm (green) in HEK293 cell free culture (AID 720682). Particulars: cell-free medium, green autofluorescence 485/535 nm, hits give high values; series mostly up to 91.3 µM; activity change: at the top concentration. The text has this: U.S. Tox21 Program National Center for Advancing Translational Sciences [NCATS] NIH Chemical Genomics Center [NCGC] U.S. Environmental Protection Agency [EPA] National Institutes of Environmental Health Sciences [NIEHS] National Toxicology Program [NTP] U.S. Food and Drug Administration [FDA] Tox21 Assay Overview: Compound auto fluorescence often interferes with screening of the compound library against various biological targets and signaling pathways. Some of these compounds may have fluorophoric properties. Such properties may interfere with the assay outputs resulting in false positives and/or negatives. To decrease such complications and ensure the compound activities are relevant in terms of biological response, the Tox21 10K compound library was screened for auto fluorescence. From the fluorophores used as reporter signals in our screening assays, the auto fluorescence equivalencies of compounds against three fluorophores have been evaluated: Triamterene, Fluorescein and Rose Bengal sodium for blue, green and red fluorescence, respectively. The fluorescence intensities were measured using Excitation/Emission wavelengths at 405/460nm, 485/535nm and 540/590nm for blue, green and red labels, respectively. This assay includes the green fluorescence data.
Tox21 Assay Protocol Summary: 5 uL of culture medium (DMEM containing 10% FBS) per well was dispensed into black wall/clear bottom 1536-well plates using a Multidrop Combi Dispenser (ThermoFisher Scientific, Waltham, MA). After 23 nL compound or DMSO vehicle was transferred into assay plate by a pintool work station (Kalypsys, San Diego, CA), fluorescence intensities in the assay plates were measured by an Envision (PerkinElmer, Shelton, CT) plate reader using three labels for measuring blue, green and red fluorescence at […] 460, 535 and 590nm respectively.
On to `CCCCCCCCCCCCCCCCI`, for which the activity change was -0.0077% [at 18.6 µM].

For `Cc1ccc(S(=O)(=O)NC(=O)NC2CCCCCCC2)cc1`, the “activity change” value is -0.0272% [at 46 µM].

Consider `Nc1ccnc(=O)[nH]1`, for which the “activity change” value is -0.0621%.

With `CCCOC(=O)CCCCC(=O)OCCC`, the “activity change” value was -0.0702%.

On to `CCCCCCCCC(=O)OCC`, for which the “activity change” value is 0.0348%.

`CCC(C)(C)C1CCC(=O)CC1`: the “activity change” value is -0.0043%.

With `O=C(O)c1ccccc1C(=O)Nc1ccc(S(=O)(=O)Nc2nccs2)cc1`, the “activity change” value was -0.0482% [at 46 µM].

For the compound `CCCCCC(=O)OCC`, the “activity change” value is 0.0472%.

As to `C=COCCOCCOC=C`, the “activity change” value was 0.0967%.

As for `O=C(O)c1c(Cl)ccc(Cl)c1Cl`, the “activity change” value was 0.0215%.

Take `CC(C)CCCC(C)CC=O` (stereo not given): the “activity change” value was -0.0087%.

As to `CC(C)COC(=O)CC(C(=O)OCC(C)C)S(=O)(=O)O` (stereo not given), the “activity change” value is -0.122%.

Consider `CCC(C)N` (stereo not given), for which the “activity change” value was 0.0279%.

For the compound `CO[Si](CCCS)(OC)OC`, the “activity change” value is 0.0071%.

Turning to `Cc1ccccc1C(=O)N1CC/C(=N\OS(=O)(=O)O)c2ccc(Cl)cc21`, the “activity change” value was 0.0201% [at 46 µM].

In the case of `Oc1ccccc1Cc1ccccc1O`, the “activity change” value is 0.0519%.

As for `C[C@@H]1C[C@H]2[C@@H]3C[C@H](F)C4=CC(=O)C=C[C@]4(C)[C@@]3(F)[C@@H](O)C[C@]2(C)[C@@]1(O)C(=O)CO`, the activity change is 0.0847% [at 18.6 µM].

`CC(=O)Nc1ncc([N+](=O)[O-])s1`: the “activity change” value was -0.0212% [at 46 µM].

`COC(/C=C(\C)CCC=C(C)C)OC`: the “activity change” value is -0.0367%.

As to `CC(C)c1ccccc1O`, the “activity change” value is 0.0501%.

Regarding `CC(=O)/C=C/c1ccco1`, the “activity change” value was -0.0179% [at 95.7 µM].

On to `O=C1c2ccccc2-c2ccccc21`, for which the “activity change” value is 0.0473% [at 95.7 µM].

With `Nc1cc(Cl)cc(S(=O)(=O)O)c1O`, the “activity change” value was -0.0238% [at 95.7 µM].

As for `COc1ccc(/C=N/NC(=O)c2ccncc2)cc1OC`, the “activity change” value is 0.0769% [at 46 µM].

As to `CCCCOC(=O)[C@@H](C)Oc1ccc(Oc2ccc(C(F)(F)F)cn2)cc1`, the “activity change” value was -0.014%.

For the compound `CCCCC/C=C/CC(=O)OC`, the “activity change” value was 0.0756%.

Regarding `CC(=O)Nc1ccc(C)cc1`, the “activity change” value is -0.104%.

In the case of `CC(C)CCC(=O)CCC(C)C`, the “activity change” value was -0.0216%.

Turning to `COc1cc(C=O)ccc1OC(=O)C(C)C`, the “activity change” value was -0.007%.

Consider `O=C(O)/C=C/c1ccccc1`, for which the compound was called inactive.

In the case of `CCC(CO)CO`, the “activity change” value is 0.0255%.

As to `CC(C)CCO`, the “activity change” value was 0.0652%.

In the case of `OC(CCN1CCCCC1)(c1ccccc1)c1ccccc1`, the “activity change” value was 0.107% [at 46 µM].

Consider `CC(CC(=O)O)CC(C)(C)C` (stereo not given), for which the “activity change” value was 0.127%.

`C=CCOc1c(Br)cc(C(C)(C)c2cc(Br)c(OCC=C)c(Br)c2)cc1Br`: the “activity change” value is -0.049% [at 46 µM].

Take `CCNC(=O)/C=C/c1cccc(Br)c1`: the “activity change” value is 0.151% [at 46 µM].

`O=S1(=O)CCCC1`: the “activity change” value was -0.0113%.

For the compound `CC(C)COC(=O)/C=C/c1ccccc1`, the “activity change” value was 0.0496%.

As to `C=C(C)C(=O)OC`, the “activity change” value was 0.0665%.

Take `O=c1[nH]c(=O)c2[nH]c(=O)[nH]c2[nH]1`: the compound was called inactive.
